Experimental data published in PubChem BioAssay (NCI).
This is part of a sample that, as a whole, favours compounds with a hit. Of some 83,000 tested, about 20% had one in any assay.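 Values shown are percent growth following 48 h exposure of cells in 96-well plates to a single concentration of compound; below 10 was considered active.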 A number with no mark means an inactive call. Calls of active or inactive are those of the source.

System: SK-MEL-28 melanoma
Test: NCI-60 one-dose screen, 48 h (100 = growth as untreated, 0 = no growth, -100 = all killed)
Details: 10 µM unless noted
Description: Growth inhibition of the SK-MEL-28 human tumor cell line is measured as a screen for anti-cancer activity. Cells are grown in 96 well plates and exposed to the test compound for 48 hours. Compounds are tested at a single concentration, which is 10^-5 M for most compounds. The reported endpoint is percent growth (GI% or GIPRCNT), where numbers from 0 - 100% represent growth inhibition, and numbers from -100% - 0 represent cell death. For example, a value of 40 represents 60% growth inhibition. A value of 0 means no net growth occurred over the course of the experiment. A value of -40 indicates 40% of cells at the beginning of the experiment died by the end of the experiment. A value of -100 means all cells are dead at the end of the experiment.
NCI-60 Human Tumor Cell Lines Screen was performed using the standard one-dose NCI protocol, which is described in more detail at https://dtp.cancer.gov/discovery_development/nci-60/default.htm.
Compounds with GIPRCNT values below 10 were considered active. Activity score was based on GIPRCNT using the following formula: […]
Score is 0 for GIPRCNT values of 100 or above, 50 for GIPRCNT values of 0, and 100 for GIPRCNT values of -100.

Compound	growth
CCOc1ccc2nc(SCc3nc4n(n3)S(=O)(=O)c3ccccc3N4C)sc2c1	45.7%
Cc1cc(C)c(-c2c(N)cc(Br)cc2Br)c(N)c1	51.1%
CCc1ccccc1-n1c(N)c(C#N)c(-c2ccc(Cl)cc2)c(C#N)c1=O	113%
CN1CCN(Cc2ccc(NC(=O)c3ccc(C(C)(C)C)c(C#Cc4cnc5cccnn45)c3)cc2C(F)(F)F)CC1	-68.8% (active)
COc1cc(C(=O)/C=C/c2c(Cl)nc3sccn23)cc(OC)c1OC	93.6%
Cc1ccc2sc3c(NCCN)nc4ccccc4c3c(=O)c2c1	111%
O=C(O)CCC/C=C\C[C@H]1C=CC(=O)/C1=C/C[C@@H](O)CCc1cccc(C(F)(F)F)c1	-43.6% (active)
Cc1ccc2sc3c(NCCCN)nc4ccccc4c3c(=O)c2c1	95.3%
C#Cc1cccc(NC(=O)c2ccc(NC(=O)C=C)cc2)c1	98.2% [8.25 µM]
Cc1nc2ccccc2c(/C=C/c2ccc(Cl)cc2)c1C(=O)/C=C/c1ccc(C(F)(F)F)cc1	-69.7% (active)
O=C1c2ccccc2NC(n2sc3ccccc3c2=O)N1c1ccccc1 (stereo not given)	116%
COC(=O)c1ccc2[nH]c(O)c(C(=Nc3ccc(N(C)C(=O)CN4CCN(C)CC4)cc3)c3ccccc3)c2c1	29.3%
C[C@]12CC[C@@H]3c4cc(OC(F)F)c(OS(N)(=O)=O)cc4CC[C@H]3[C@@H]1CC[C@@H]2O	53.6%
CCc1ccc(Oc2c(-c3ccc(OCCc4cccc(C(F)(F)F)c4)cc3O)n[nH]c2C(F)(F)F)cc1	44.3%
Fc1cc2c(cc1Cl)N(c1ncnc3ccc(-c4cnc5cnccn45)cc13)CC2	97.1%
CCOC(=O)c1cn2ncnc(Oc3ccc(NC(=O)NCCN4CCN(C)CC4)c(Cl)c3)c2c1C	13.3%
CCc1nnc(NC(=O)c2nnn(-c3ccccc3)c2-c2ccco2)s1	95.1%
C(=N/Nc1ncnc2nc[nH]c12)/c1ccccn1	49.1%
COc1cccc2c(=O)c3c(sc12)c(N1CCNCC1)nc1ccccc13	107%
COc1ccc(NC2=C(Br)C(=O)C(C)=C(C)C2=O)cc1	103%

Compound	growth
CCCCCCCCCCCCCCCCCCOc1ccccc1CCCOP(=O)(O)OCC[N+](C)(C)C	93.1%
CCOC(=O)c1c(C)nc2c(c1N)CC(=O)N2Cc1ccc(F)cc1	111%
CNC(=O)c1cc(-n2ccc3cc(NC(=O)c4ccc(N5CCOCC5)c(C(F)(F)F)c4)ccc32)ccn1	82.2%
Cc1cc2nc3ccc(N=Nc4ccc(N(C)C)cc4)cc3n(-c3ccccc3)c-2cc1=N	-96.6% (active)
Cc1nn(-c2ccccc2)c2c1N=c1s/c(=C\c3ccc(C(F)(F)F)cc3)c(=O)n1CN2	87.2%
CC1=C(C)C(=O)C(Nc2cccc(C(=O)OC(C)(C)C)c2)=C(Br)C1=O	101%
CC(C)n1cnc2c(Nc3cccc(Cl)c3)nc(N[C@H]3CCCC[C@@H]3N)nc21	61.7%
COc1ccc(-c2cc(-c3ccc(Cl)cc3)c(C#N)c(=O)n2CCCCCC(=O)Nc2ccccc2N)cc1	60.5%
COc1cc(C(=O)N/N=C/c2cc3cc(OCc4ccccc4)ccc3nc2OC)cc(OC)c1OC	100%
CCN1C(=O)N(CC)C2Nn3c(s/c(=C4\C(=O)N(CC(C)C)c5ccccc54)c3=O)=NC21 (stereo not given)	66%
COc1cc2cc(Oc3ccc(NC(=O)Nc4cccc(C(F)(F)F)c4)cc3)c(C)nc2cc1OCCN1CCOCC1	68.8%
CCOC(=O)CC1C(COC(=O)NC)OC(n2cnc3c(NC(=O)Nc4ccccc4)ncnc32)C1O[Si](C)(C)C(C)(C)C (stereo not given)	71.9%
Cc1ccc2nc(NC(=O)CSc3nc(Cl)c(C#N)c(-c4ccccc4)n3)sc2c1	103%
COc1ccc(-c2ncnc3c2ncn3CC#CCCl)cc1	86.7%
Cc1[nH]c(C(=O)Nc2ccc(C(=O)NCCN)cc2OC(C)C)c(Cl)c1Cl	70.9%
Cc1ccc(C(=O)N/N=C/c2cccc([N+](=O)[O-])c2)cn1	103%
COC1=C(C)C(=O)c2c(c(CCCl)c3n2CCC3O)C1=O (stereo not given)	-27.7% (active)
CCOC(=O)NCCc1ccccc1	118%
Nc1nc(-c2cccc3ccccc23)cc2ccccc12	48.2%
c1ccc(-c2nc3sc(-c4ccccc4)cn3n2)cc1	107%
